Measurements from the supplement of paper PMC5919970.
Whole data set: some 2,000 compounds, median “fractional viability relative to vehicle” near 0.91, cut for the lowest 2% near 0.045. For the sample, the lowest values were picked, then their nearest neighbours and some compounds at random.

Test system: TYKNU
Experiment: fractional viability relative to vehicle; TYKNU is a high-grade serous ovarian cancer line; higher = less growth inhibition
Details: 72 h
Method in brief: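 Drug treatment lasted 72 h, with cells grown at 37 °C in 5% CO2 in RPMI 1640 supplemented with 10% FBS. Beforehand, TYKNU control cells or their lentiCRISPRv2 knockout derivatives had been seeded at 500 cells per well into drug-stamped 384-well plates carrying a ~2100-compound library at 2 or 10 μM, in duplicate. Viability came from Cell Titer Glo luminescence, with averaged duplicate treatment wells normalised to duplicate control wells in the same plate position.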

[1] = 2uM, genotype: DNM1L knockout (sgDNM1L #1)
[2] = 2uM, genotype: sgCTRLA1 (non-targeting control)
[3] = 10uM, genotype: DNM1L knockout (sgDNM1L #1)
[4] = 10uM, genotype: sgCTRLA1 (non-targeting control)

Compound	fractional viability [1]	fractional viability [2]	fractional viability [3]	fractional viability [4]
Nc1nc(Nc2ccc3c(c2)CCC(N2CCCC2)CC3)nn1-c1cc2c(nn1)-c1ccccc1CCC2 (centres undefined)	0.343	0.242	0.0232	0.0259
CNC[C@@H](O)c1ccc(O)c(O)c1 [L-Adrenaline]	0.842	1	0.784	0.91
CC(C)Oc1ccc(C(=O)N[C@H](CNC(=O)CN(C)C)Cc2ccc(-c3cn4cccc([C@H](C)O)c4n3)cc2)cc1Cl	0.413	0.508	0.29	0.438
Clc1cccc(-c2nnnn2Cc2cccnc2)c1Cl	0.755	0.927	0.755	0.73
O=[N+]([O-])c1ccc2c(c1)S(=O)(=O)C=C2 [Stattic]	0.0799	0.101	0.0327	0.0222
CS(=O)(=O)Nc1ccc([N+](=O)[O-])cc1Oc1ccccc1 [Nimesulide]	0.973	1.1	0.922	1.01
O=C(O)c1cc(=O)[nH]c(=O)[nH]1 [Orotic acid (6-Carboxyuracil)]	0.916	1.04	1.02	1.12
COc1ccc([C@]2(C#N)CC[C@@H](C(=O)O)CC2)cc1OC1CCCC1 [Cilomilast]	0.977	1.1	0.843	1.15
CCc1c(Cl)c(O)c(Cl)c(O)c1C(=O)O[C@H]1[C@H](O)[C@H](OC)[C@H](OC/C2=C\C=C\C[C@H](O)/C(C)=C/[C@H](CC)[C@@H](O[C@@H]3OC(C)(C)[C@@H](OC(=O)C(C)C)[C@H](O)[C@@H]3O)/C(C)=C/C(C)=C/C[C@@H]([C@@H](C)O)OC2=O)O[C@@H]1C [Fidaxomicin]	0.741	0.893	0.494	0.0966
C[C@H]1O[C@@H](O[C@H]2[C@@H](O)C[C@H](O[C@H]3[C@@H](O)C[C@H](O[C@H]4CC[C@@]5(C)[C@H](CC[C@@H]6[C@@H]5C[C@@H](O)[C@]5(C)[C@@H](C7=CC(=O)OC7)CC[C@]65O)C4)O[C@@H]3C)O[C@@H]2C)C[C@H](O)[C@@H]1O [Digoxin]	0.0546	0.0452	0.032	0.0309
CCS(=O)(=O)N1CCC([C@@H](C)n2c(C)c(C(=O)NCc3c(OC)cc(C)[nH]c3=O)c3ccccc32)CC1	0.746	0.93	0.908	0.836
NC(=O)NO [Hydroxyurea]	0.92	1.14	0.948	1.16
CC(C)c1cnn2c(NCc3ccccc3)cc(NCCCCCCN)nc12	1.09	1.13	0.83	0.972
O=C(O)c1ccccc1 [Benzoic Acid]	0.793	0.98	0.581	0.958
O=C(O)CCNC(=O)c1ccccc1 [Betamipron]	0.922	1.11	0.923	0.986
CN(NC(=O)CC(=O)NN(C)C(=S)c1ccccc1)C(=S)c1ccccc1 [Elesclomol (STA-4783)]	0.0609	0.0221	0.0751	0.0222
